Screen size: about 5,500 compounds; about 2,000 (36%) were called active. About 18% were inconclusive and are not listed. Cut-off read from the data, not from the text of the source: active = normalized growth mostly below about 0.91 (no sharp cut-off); inconclusive = no clear call, values can overlap the other calls; inactive = mostly above about 0.92. The list shows a part of the results.
Test: chemical genetic growth profiling, strain panel (AID 1159580);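 note: tested at 20 µM; growth read once vehicle control cultures reached saturation at 30 °C; 1 = growth at the plate median or of vehicle wells; lower values mean less growth of the strain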
Conditions: S. cerevisiae deletion strains, growth OD

Measured: normalized growth

CNC(=O)O/N=C\C(C)(C)SC
inactive: locus YAL013W, strain DEP1, hits give low values 1.01 | locus YAL021C, strain ccr4, hits give low values 0.997 | locus YAL026C, strain drs2, hits give low values 1 | locus YAL030W, strain snc1, hits give low values 1 | locus YBL061C, strain skt5, hits give low values 1.01 | locus YBR009C, strain hhf1, hits give low values 0.988 | locus YBR021W, strain FUR4, hits give low values 1.03 | locus YBR023C, strain chs3, hits give low values 1 | locus YBR171W, strain sec66, hits give low values 1.01 | locus YBR229C, strain ROT2, hits give low values 0.996 | locus YBR231C, strain swc5, hits give low values 0.998 | locus YBR279W, strain paf1, hits give low values 1.01 | locus YCL011C, strain gbp2, hits give low values 1.01 | locus YCL016C, strain dcc1, hits give low values 1.01 | locus YCL029C, strain bik1, hits give low values 0.987 | locus YCL061C, strain MRC1, hits give low values 1.01 | locus YCL069W, strain vba3, hits give low values 1.01 | locus YCR088W, strain abp1, hits give low values 1 | locus YDL005C, strain med2, hits give low values 1 | locus YDL035C, strain GPR1, hits give low values 1.02 | locus YDL040C, strain nat1, hits give low values 0.99 | locus YDL074C, strain BRE1, hits give low values 1.08 | locus YDL101C, strain DUN1, hits give low values 1.01 | locus YDL134C, strain PPH21, hits give low values 1.01 | locus YDL185W, strain tfp1, hits give low values 0.99 | locus YDL192W, strain arf1, hits give low values 0.994 | locus YDR001C, strain nth1, hits give low values 1.01 | locus YDR069C, strain doa4, hits give low values 0.999 | locus YDR101C, strain arx1, hits give low values 0.986 | locus YDR137W, strain rgp1, hits give low values 1.02 | locus YDR150W, strain NUM1, hits give low values 1.01 | locus YDR159W, strain sac3, hits give low values 0.965 | locus YDR162C, strain NBP2, hits give low values 1.01 | locus YDR195W, strain ref2 0.964 | locus YDR297W, strain sur2, hits give low values 0.999 | locus YDR318W, strain mcm21, hits give low values 0.993 | locus YDR334W, strain swr1, hits give low values 1.01 | locus YDR335W, strain msn5, hits give low values 1.01 | locus YDR388W, hits give low values 0.985 | locus YDR392W, strain spt3, hits give low values 0.886 | locus YDR502C, strain sam2, hits give low values 1 | locus YEL003W, strain gim4, hits give low values 1.01 | locus YEL037C, strain rad23, hits give low values 1.01 | locus YEL061C, strain CIN8 (second series), hits give low values 1.01 | locus YEL061C, strain CIN8, hits give low values 1 | locus YER015W, strain faa2, hits give low values 1.02 | locus YER016W, strain bim1, hits give low values 1.01 | locus YER110C, hits give low values 0.983 | locus YER111C, strain swi4, hits give low values 1.02 | locus YER155C, strain BEM2 (second series), hits give low values 0.995 | locus YER155C, strain BEM2, hits give low values 0.998 | locus YER167W, strain BCK2, hits give low values 1.02 | locus YFR010W, strain ubp6, hits give low values 0.998 | locus YGL078C, strain dbp3, hits give low values 0.986 | locus YGL086W, strain mad1, hits give low values 0.987 | locus YGL167C, strain pmr1, hits give low values 0.995 | locus YGL173C, strain kem1, hits give low values 0.997 | locus YGL227W, strain vid30, hits give low values 1.01 | locus YGL240W, strain doc1, hits give low values 0.972 | locus YGL248W, strain PDE1, hits give low values 1.01 | locus YGL253W, strain hxk2, hits give low values 0.997 | locus YGR078C, strain PAC10, hits give low values 1.01 | locus YGR135W, strain pre9, hits give low values 1 | locus YGR229C, strain SMI1, hits give low values 1.03 | locus YGR252W, strain gcn5, hits give low values 0.98 | locus YHR013C, strain ard1, hits give low values 0.971 | locus YHR027C, strain rpn1, hits give low values 1 | locus YHR030C, strain SLT2, hits give low values 0.984 | locus YHR079C, strain IRE1 (second series), hits give low values 0.988 | locus YHR094C, strain hxt1, hits give low values 0.983 | locus YHR129C, strain ARP1, hits give low values 1.02 | locus YHR142W, strain chs7, hits give low values 1 | locus YHR200W, strain rpn10, hits give low values 0.98 | locus YIL066C, strain RNR3, hits give low values 1.03 | locus YIL073C, strain SPO22, hits give low values 0.995 | locus YIL125W, strain kgd1, hits give low values 0.997 | locus YIR030C, strain dcg1, hits give low values 0.992 | locus YJL092W, strain hpr5, hits give low values 1.01 | locus YJL095W, strain BCK1 (second series), hits give low values 1 | locus YJL095W, strain BCK1, hits give low values 1.03 | locus YJL115W, strain asf1, hits give low values 1.02 | locus YJL129C, strain trk1, hits give low values 1.01 | locus YJL134W, strain LCB3, hits give low values 1 | locus YJL154C, strain vps35, hits give low values 1.02 | locus YJL164C, strain tpk1, hits give low values 1.01 | locus YJL166W, strain qcr8, hits give low values 1 | locus YJL168C, strain set2, hits give low values 0.98 | locus YJL187C, strain SWE1 (second series), hits give low values 1.01 | locus YJL187C, strain SWE1, hits give low values 0.998

From PubChem BioAssay AID1159580 (chemical genetic matrix, 2015)
